Assay outcomes from PubChem.
An excerpt weighted towards active compounds, which were near 9.5% of everything screened.
Tau fibril ThT – tau fibrillization inhibition (ThT binding). hit rate 2.1% among 270,000. Potency, µM (series often up to 57.4 µM), for inactives: at the highest dose activity, negative = inhibition, most hits filed as inhibitors. recombinant tau K18 P301L, heparin-induced fibrillization, ThT fluorescence. AID 1460. P10636; further: nearly all actives have a fitted effect of over 55% in size
Target sequence (P10636 561-689 P618L limits assumed): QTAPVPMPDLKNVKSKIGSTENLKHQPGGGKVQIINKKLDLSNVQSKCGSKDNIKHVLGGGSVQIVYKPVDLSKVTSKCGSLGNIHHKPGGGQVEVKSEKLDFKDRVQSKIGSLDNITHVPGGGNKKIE
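Recombinant human tau K18 fragment […] carrying P301L, 15 uM unlabeled plus 0.24 uM Alexa 594-labeled, was fibrillized with 20 uM heparin in 100 mM sodium acetate pH 7 for 6 hr at 37 C; 30 uM ThT fluorescence read after 1 hr.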
HPGD inh – inhibitors of human 15-hydroxyprostaglandin dehydrogenase (HPGD) | purified HPGD, NADH fluorescence kinetic, PGE2 substrate | Potency, µM, for inactives: top-dose activity change, negative = inhibition, most hits filed as inhibitors | hit rate 4.3% among 150,000 | AID 894; active means well fitted inhibition curve with a large enough effect, not every such curve was filed as active; inconclusive means small, poorly fitted or top-dose-only effect, or another doubt; inactive means no such curve, though single readings can be large or run the other way
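20 nM HPGD preincubated 15 min at room temperature with compound in 50 mM Tris-HCl pH 8, 0.01% Tween 20. Started with 1 mM NAD+ and 30 uM prostaglandin E2; NADH fluorescence (360/450 nm) read 5 times over 30-s intervals, last minus first.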
Tau FP inhib – inhibitors of human tau fibril formation; hit rate 0.39% among 280,000; Potency, µM (titrated, usually from 57.7 µM), inactives show top-dose activity, negative = inhibition, hits mostly inhibitors; AID 1468; K18 P301L tau heparin fibrillization, Alexa594 FP, 6 h; further: nearly all actives have a fitted effect of over 55% in size
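K18 P301L tau (15 uM unlabeled/0.24 uM Alexa 594-labeled, final) + compound + heparin 20 uM final; 100 mM NaOAc pH 7; 6 hr 37 C; ThT 30 uM final added, 1 hr RT; FP ex 555/em 632 nm.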
Tau fluor counter – counter-screen for tau fibril formation inhibitors. hit rate 0.93% among 280,000. tau K18 P301L (four-repeat tau fragment) Alexa594 fluorescence, heparin fibrillization. Potency, µM (titrated, usually from 57.7 µM), for the others: at the top dose activity change, negative = decrease. AID 1463; further: nearly all actives have a fitted effect of over 55% in size
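Human K18 P301L tau (15 uM unlabeled plus 0.24 uM Alexa 594-labeled, final) in 100 mM sodium acetate pH 7 was mixed with compound and 20 uM heparin and incubated 6 hr at 37 C.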
ALDH1A1 inh – inhibitors of human aldehyde dehydrogenase 1A1; P00352; Purified ALDH1A1, NADH fluorescence, propionaldehyde substrate; Potency, µM (highest dose often 75.3 µM), inactives show at the highest dose activity, negative = inhibition, actives largely listed as inhibitors; hit rate 7.3% among 220,000; active means well fitted inhibition curve with a large enough effect, not every such curve was filed as active; inconclusive means small, poorly fitted or top-dose-only effect, or another doubt; inactive means no such curve, though single readings can be large or run the other way;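 further: plate controls were no enzyme wells and a reference inhibitor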
NPSR antagonist – antagonists of human neuropeptide S receptor cAMP signaling; Q6W5P4; CHO-NPSR cells, cAMP TR-FRET, antagonist mode; Potency, µM (series often up to 38.3 µM), for the others: top-dose activity change, negative = inhibition, actives largely listed as inhibitors; hit rate 1% among 220,000; further: nearly all actives have a fitted effect of over 50% in size
Target sequence (Q6W5P4 whole entry, looked up): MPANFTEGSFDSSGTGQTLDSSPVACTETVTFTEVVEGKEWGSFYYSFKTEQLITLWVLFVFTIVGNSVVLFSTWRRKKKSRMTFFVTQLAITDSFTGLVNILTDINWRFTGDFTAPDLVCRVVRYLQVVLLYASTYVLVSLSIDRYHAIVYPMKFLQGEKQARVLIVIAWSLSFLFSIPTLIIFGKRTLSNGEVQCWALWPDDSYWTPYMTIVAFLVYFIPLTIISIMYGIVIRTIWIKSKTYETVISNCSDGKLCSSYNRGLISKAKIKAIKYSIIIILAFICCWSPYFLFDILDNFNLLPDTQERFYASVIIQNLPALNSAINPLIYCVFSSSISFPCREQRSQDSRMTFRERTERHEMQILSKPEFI
Numbers without * were called inactive; ? = inconclusive; . = no result shown; [ ] = remark or other dose. Unless noted, the call rests on the fitted dose curve; in most records, active means well fitted curve in the direction sought with a large enough effect; inconclusive means small, poorly fitted or top-dose-only effect, or another doubt; inactive means no such curve, though single readings can be large; an effect the other way counts as inactive or inconclusive. Unless noted, on the % scale 0 is the no-effect control and ±100 the full control effect; potency means the concentration at half of the fitted maximal effect.

SMILES	Tau fibril ThT	HPGD inh	Tau FP inhib	Tau fluor counter	ALDH1A1 inh	NPSR antagonist
Cc1ccccc1CS(=O)(=O)c1nnc([C@H](CC(C)C)NC(=O)OC(C)(C)C)o1	4.2%	12.6µM*	0.4%	6.2%	0.4%	10µM*
Cn1/c(=N/N=C/c2ccc([N+](=O)[O-])cc2)sc2ccccc21	?	-20.5%	3.6%	-6.9%	5.6%	0.2%[46.1 µM]
COc1ccccc1C(=O)O/N=C(/c1ccncc1)c1ccc([N+](=O)[O-])cc1	-15.3%	.	7.6%	-19.0%	20µM*	-17.9%
CCOC(=O)c1sc(=S)n(C)c1NC(=O)c1ccccc1Cl	-8.5%	28.2µM*	-1.3%	-10.7%	31.6µM*	-8.6%[46.1 µM]
CCOc1ccc(NC(=O)c2ccc3c(=O)n4nc(Nc5ccccc5C)sc4nc3c2)cc1	?	.	-3.8%	-25.0%	.	.
O=C(O)CCN=C1CCCc2ccccc2N1	5.4%	-13.0%	-5.1%	-0.4%	31.6µM*	-5.5%[46.1 µM]
Cc1sc2ncn(CC(=O)OC(C)C(=O)NC(C)(C)C)c(=O)c2c1C (stereo not given)	-6.3%	-13.0%	1.6%	-9.5%	-2.4%	1.6%[46.1 µM]
CC1=NCCN1S(=O)(=O)c1c(C(C)C)cc(C(C)C)cc1C(C)C	2.2%	.	-12.4%[2.34 µM]	-7.2%[2.34 µM]	2.24µM*	8.6%
Cc1ccc(S(=O)(=O)NCC(C)NS(=O)(=O)c2ccc(C)cc2)cc1 (stereo not given)	-1.9%	-6.0%	0.4%	-4.3%	0.398µM*	-10.6%[46.1 µM]
COc1cccc(C2CC(c3cccs3)=NN2C(=O)CSC2=NN3CCCC(=O)N=C3S2)c1OC (stereo not given)	-1.0%	-20.8%	-1.4%	3.5%	?	-17.0%[46.1 µM]
O=C(COc1ccccc1)Nc1cccc(-c2nc3ccccc3[nH]2)c1	?	-13.4%	?	?	?	6.5%
COc1ccc(NC(=O)CCN2C(=O)c3ccncc3C2=O)cc1OC	-5.5%	.	-6.1%	-2.8%	.	15.7%
COc1ccc(OC)c(NC(=O)c2c(NC(=O)CCC(=O)O)sc3c2CCCCC3)c1	?	-0.6%	1.2%	-0.4%	-10.1%	-24.8%
CCN(CC)S(=O)(=O)c1cccc(-c2nnc(SC(C)C(N)=O)n2CCc2ccccc2)c1 (stereo not given)	-11.6%	-1.6%	0.0%	-11.3%	-13.7%	-17.1%[46.1 µM]
Cc1ccc2nc(/C(C#N)=C/c3ccc(-c4ccc(F)cc4F)o3)[nH]c2c1	-8.8%	.	-5.5%	-18.1%	.	.
CCCNC(=O)c1cc(-c2ccc(OC)cc2)n(CCCOC)c1C	-4.5%	8.91µM*	-0.3%	-3.9%	?	-2.7%
O=C(NCC1COc2ccccc2O1)C1CCC(CNc2c(N3CCCCC3)c(=O)c2=O)CC1 (stereo not given)	-10.3%	14.1µM*	2.1%	-11.2%	0.9%	-6.7%[46.1 µM]
CCCCc1cc2c(cn1)C(=O)C(C)(OC(C)=O)C(=O)C2 (stereo not given)	-1.6%[11.5 µM]	-3.5%	6.1%[11.6 µM]	-1.5%[11.6 µM]	1.26µM*	.
O=C(Oc1ccccc1C(=O)Nc1ccccc1)c1ccc(Br)c([N+](=O)[O-])c1	10µM*	-22.5%	?	?	14.1µM*	-9.4%
CC1CC1C(=O)Nc1nc(-c2ccccn2)cs1 (stereo not given)	?	14.1µM*	-2.8%	-11.2%	10µM*	-8.2%[46.1 µM]
CCOC(=O)C1C(=O)C=C(c2ccc(C)cc2)CC1c1ccccc1 (stereo not given)	-17.4%	.	-5.7%	-9.4%	-10.3%	-36.2%
CN(C)CC(C)(C)CNC(=O)c1ccc(Cc2nc3ccccc3[nH]2)cc1	.	-5.3%	.	.	13.4%	.
Cc1cccc(Cn2c(CNS(=O)(=O)c3ccc(C(C)C)cc3)nc3cccnc32)c1	-4.8%	.	-13.1%	-15.9%	.	.
COc1ccc(-c2cc(C(=O)Nc3sc4c(c3C(N)=O)CCC(C)C4)no2)cc1 (stereo not given)	?	.	-11.8%	-10.2%	.	.
